HSF1 inh – HSF1 inhibition. NIH3T3-HGL HSE-luciferase, MG132-induced, luminescence 8 h; stronger effect = lower value. activity change, negative = inhibition, % at 7.5 µM (by protocol). hit rate 0.77% among 300,000;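 active = more than half of replicate wells show activity change below -50%, luminescence cut by over half; inconclusive = some wells, but at most half, below -50%; inactive = no replicate well below -50%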;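 note: luciferase reports HSF-1 transcriptional activity via heat shock element; 0% = median of DMSO wells and -100% = zero luminescence signal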
ARNT-TACC3 inh – disrupts binding between human ARNT and TACC3; Q9Y6A5; AlphaScreen His-ARNT PAS-B/GST-TACC3 binding, luminescence; TACC3 fragment carries E629A point mutation; inhibition, % at 9.99 µM; hit rate 0.66% among 390,000; AID 623870;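 active = mean inhibition of replicates at least 50% and at least half of replicates each reaching 50%; inconclusive = half or more replicates reach 50% but mean below 50%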;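 note: 0% = complete ARNT plus TACC3 wells and 100% = ARNT alone without TACC3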
HSP90 refold inh – inhibitors of HSP90 luciferase refolding in rabbit reticulocyte lysate; hit rate 0.91% among 290,000; inhibition, % at 5.6 µM; luciferase refolding luminescence, 3 h;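 active = inhibition above the screen-wide mean plus 3 SD, computed separately per campaign, cut at about 16% in these data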;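 note: 0% = DMSO wells and 100% = 60 µM geldanamycin wells; inhibitors lower the luminescence because luciferase stays unfolded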
HSF-1 act – increases HSF-1 driven luciferase reporter signal. NIH3T3-HGL HSF-1 luciferase reporter, MG132, 8 h; 100% = twice DMSO control signal. activation, % at 9 µM. hit rate 1.7% among 300,000. AID 504408;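 active = mean replicate activation of at least 50% with a set share of replicates each reaching 50%; inconclusive = only one of those two conditions met; inactive = mean below 50% and too few replicates reaching it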;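 note: 0% = median of the neutral control wells and 100% = twice that signal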
HIF activator – HIF pathway transcriptional activation | U2OS HRE-luciferase reporter, luminescence; normalized: DMSO 0%, desferrioxamine 100% | hit rate 0.32% among 300,000 | activation, % at 7.5 µM (by protocol);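 active = mean activation of at least 10% of the iron chelator positive control signal, with at least half of replicates also reaching 10%; inconclusive = mean and replicate majority disagree about reaching 10%; inactive = mean and most replicates under 10%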
HSP90 confirm – confirmation of HSP90 inhibitors. inhibition, % at 5.9 µM. shares compounds with HSP90 refold inh. hit rate 64% among 2,300. AID 1846. rabbit reticulocyte lysate, luciferase refolding luminescence, 3 h; in the data active = inhibition above about 18%;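 note: 0% = vehicle wells and 100% = reference inhibitor wells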
luciferase ctr – firefly luciferase inhibition, HSP90 counter-screen; shares compounds with HSP90 refold inh; purified native firefly luciferase, luminescence; inhibition, % at 5.9 µM; hit rate 48% among 2,300; AID 1847;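 active = inhibition above the mean inhibition of all tested sample wells plus 3 SD, cut at about 10% in these data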;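 note: 0% = DMSO with luciferase and 100% = wells lacking luciferase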
Target sequence (P08659 whole entry, looked up): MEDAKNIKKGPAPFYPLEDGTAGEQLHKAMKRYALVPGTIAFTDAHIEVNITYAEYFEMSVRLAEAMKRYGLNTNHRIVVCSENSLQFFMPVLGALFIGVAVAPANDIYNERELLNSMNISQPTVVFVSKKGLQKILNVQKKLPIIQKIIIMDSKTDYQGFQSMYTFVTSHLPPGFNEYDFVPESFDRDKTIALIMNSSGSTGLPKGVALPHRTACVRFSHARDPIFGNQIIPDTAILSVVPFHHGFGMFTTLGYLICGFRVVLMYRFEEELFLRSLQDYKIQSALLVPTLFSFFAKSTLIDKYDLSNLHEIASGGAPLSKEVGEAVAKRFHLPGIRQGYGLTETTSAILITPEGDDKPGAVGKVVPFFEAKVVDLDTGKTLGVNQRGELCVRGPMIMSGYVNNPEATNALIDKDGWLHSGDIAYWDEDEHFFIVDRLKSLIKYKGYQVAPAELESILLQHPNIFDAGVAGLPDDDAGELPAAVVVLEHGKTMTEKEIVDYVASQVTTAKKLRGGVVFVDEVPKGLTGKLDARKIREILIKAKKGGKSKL
Numbers without * were called inactive; ? = inconclusive; . = not tested or not shown. Most compounds without a hit are left out; they make up all but 3.1% or so of the library.

SMILES | HSF1 inh | ARNT-TACC3 inh | HSP90 refold inh | HSF-1 act | HIF activator | HSP90 confirm | luciferase ctr
Cc1nc(Nc2nc3ccccc3o2)nc2c1CCC2 | 5 | -5 | 17* | 25 | -1 | 50* | 43*
CCOc1ccc(C(=O)Nc2ccc3[nH]ncc3c2)cc1 | 9 | -3 | 18* | 30 | -12 | 40* | 11*
CC1CCN(S(=O)(=O)c2ccc3c(c2)C(=NO)c2cc(S(=O)(=O)N4CCC(C)CC4)ccc2-3)CC1 | . | -9 | 0 | . | . | . | .
CCOc1cc(/C=N/Nc2cccc(C(=O)O)c2)ccc1OC(=O)c1ccccc1 | -5 | 5 | 37* | -8 | -1 | 96* | 32*
Cc1ccsc1/C=N/Nc1cccc(C(=O)O)c1 | -54* | -11 | 65* | -67 | -7 | 94* | 92*
CCSc1nsc(NC(=O)Nc2cccc(F)c2)n1 | -10 | 3 | 1 | 3 | 2 | . | .
CCOc1ccc(NC(=O)N2CCC(c3nc4ccccc4[nH]3)CC2)cc1 | . | . | 25* | . | 0 | -13 | -16
O=C(N/N=C/c1cccnc1)c1ccc(NC(=O)c2ccc(Cl)cc2)cc1 | 21 | -1 | 20* | 7 | 39* | -5 | -12
COc1ccc(C(=O)/C=C/Nc2ccc([N+](=O)[O-])cc2C)c(OC)c1 | 6 | -10 | -4 | -2 | 1 | . | .
COCCNc1c(-c2cc3ccc(C)c(C)c3[nH]c2=O)nc2ccccn12 | 23 | 4 | 21* | 43 | 2 | -7 | -15
O=C1C2CCCN2C(=S)N1c1ccccc1 (stereo not drawn) | -9 | -4 | 49* | -8 | 1 | -8 | -14
C[C@@H]1CN([C@@H](C)CO)C(=O)Cc2cc(NS(C)(=O)=O)ccc2O[C@H]1CN(C)Cc1ccc(Oc2ccccc2)cc1 | . | 3 | . | . | . | . | .
C=CCn1c(C)cc(C(=O)Cn2nc(C(=O)O)c3ccccc3c2=O)c1C | -4 | -2 | 51* | -18 | -1 | 71* | 20*
O=C(C[C@@H]1CC[C@@H](NC(=O)c2ccccn2)[C@@H](CO)O1)NCc1cc(F)cc(F)c1 | . | -7 | . | . | . | . | .
COc1ccc(-c2nc3ccccc3s2)cc1O | 19 | . | 38* | 43 | -4 | 78* | 72*
C/C(=N\Nc1ccc(C(=O)O)cc1)c1ccc(Cl)s1 | 1 | 9 | 22* | -1 | 0 | 29* | 22*
O=C(Nc1ccc(Br)cc1F)c1ccc2c(c1)OCCO2 | -2 | . | 55* | 25 | 0 | 50* | 41*
C=CCN1C(=O)/C(=C\c2ccc(Oc3nc(N4CCOCC4)nc(N4CCOCC4)n3)c(OC)c2)SC1=S | -6 | -2 | 39* | -9 | -1 | 10 | 0
Cc1ccc2nc3c(cc2c1)CN(Cc1ccco1)C(=NCC1CCCO1)S3 (stereo not drawn) | -8 | . | -1 | -5 | 1 | . | .
CC(=NCc1ccco1)c1c(C)[nH]n(-c2nc3ccccc3s2)c1=O | . | 2 | 32* | . | -1 | 50* | 16*
COCCn1c(C)cc(C(=O)CSc2nc3ccccc3s2)c1C | . | -4 | 28* | . | . | 67* | 68*
Cc1ccc2nc(-c3ccc4c(c3)OCCO4)cn2c1 | -6 | 3 | 93* | -2 | -6 | 94* | 90*
COc1cccc(NC(=S)N(CCN(C)C)C(C)c2cccnc2)c1 (stereo not drawn) | 23 | -3 | 0 | 46 | 3 | . | .
COc1ccc(NC(=O)N(C)C[C@@H]2Oc3ccc(NS(=O)(=O)c4c(C)noc4C)cc3C(=O)N([C@H](C)CO)C[C@H]2C)cc1 | . | -4 | . | . | . | . | .
Cc1ccc(-c2nc(-c3ccncc3)no2)c(Cl)c1 | 19 | -8 | 28* | 40 | 1 | 48* | 47*
SMILES | HSF1 inh | ARNT-TACC3 inh | HSP90 refold inh | HSF-1 act | HIF activator | HSP90 confirm | luciferase ctr
Cc1ncc(CO)c(/C=N/NC(=S)Nc2ccc(Cl)c(Cl)c2)c1O | 16 | . | 2 | 31 | 0 | . | .
COc1ccc(C(=O)Nc2nnc(SCC(=O)NC3CC3)s2)cc1 | -4 | -9 | 23* | -8 | -3 | 29* | 16*
Cc1[nH]n(-c2ccccc2)c(=O)c1C(c1ccccc1[N+](=O)[O-])C(C#N)C#N (stereo not drawn) | 2 | 13 | 28* | -3 | 0 | 2 | -4
COc1ccccc1OCc1cc(C(=O)N2CCN(C)C(c3ccccc3)C2)no1 (stereo not drawn) | -6 | 1 | 2 | -14 | -1 | . | .
C[C@@H]1CN([C@@H](C)CO)C(=O)c2cc(NC(=O)c3ccncc3)ccc2O[C@H]1CN(C)Cc1ccc(Oc2ccccc2)cc1 | . | 3 | . | . | . | . | .
CC(=O)NC1=C(Nc2ccc(N(C)C)cc2)C(=O)c2ccccc2C1=O | 12 | 28 | 21* | 33 | -2 | 8 | -8
COCC(=O)Nc1ccc2c(c1)C(=O)N(C)[C@@H]1CC[C@@H](CC(=O)NCCc3ccccc3)O[C@H]1CO2 | . | 15 | . | . | . | . | .
CC(=O)c1c(C)[nH]c(C(=O)Nc2nc(C)cs2)c1C | 21 | 2 | 51* | 7 | -5 | 77* | 66*
O=C(C[C@H]1CC[C@H](NC(=O)CN2CCOCC2)[C@H](CO)O1)NC1CCCCC1 | . | 12 | . | . | . | . | .
CCC(=O)Nc1ccc2c(c1)OC[C@@H](C)N(CC1CCCCC1)C[C@@H](C)[C@@H](OC)CN(C)C2=O | . | -5 | . | . | . | . | .
O=C(O)c1cccc(N/N=C/C2=C(Cl)c3cc(Cl)ccc3SC2)c1 | -41 | -7 | 18* | -54 | 2 | 27* | 30*
CCC(=O)N[C@H]1CC[C@H](CCn2cc(CN(C)C)nn2)O[C@H]1CO | . | 5 | . | . | . | . | .
O=C(NCCc1cccs1)c1ccc(Cl)cc1 | 16 | -2 | 19* | 37 | -2 | 45* | 41*
COC(=O)Cc1ccc(NC(=O)c2ccc(NC(=O)c3ccco3)cc2)cc1 | -11 | -4 | 2 | -16 | 0 | . | .
CC1(C)C(=O)NCCN1C(=O)CC1C(=O)NCCN1CC(c1ccccc1)c1ccccc1 (stereo not drawn) | -2 | 16 | 24* | -10 | 0 | -2 | -3
CO[C@@H]1CC[C@@H]2CCN(C)C(=O)CCCN(C)C(=O)c3cccc(C#N)c3OC[C@H]1O2 | . | -1 | . | . | . | . | .
Cc1ccccc1S(=O)(=O)N1C[C@H](O)COC[C@@H]2O[C@H](CC(=O)NCc3ccccc3Cl)CC[C@H]21 | . | 9 | . | . | . | . | .
Cn1cccc1C(=O)NC(=O)COC(=O)C12CC3CC(CC(O)(C3)C1)C2 | -61* | . | 43* | -69 | 1 | 54* | 44*
Cc1ccc(C(=O)NCCc2cccs2)cc1 | -23 | -9 | 55* | -34 | -3 | 74* | 62*
CCCNC(=O)Nc1ccc2c(c1)C(=O)N(C)[C@@H]1CC[C@H](CC(=O)O)O[C@@H]1CO2 | . | -23 | . | . | . | . | .
CC(=O)N(C)C[C@H]1Oc2ncc(C#Cc3cccc(F)c3)cc2C(=O)N([C@@H](C)CO)C[C@H]1C | . | 8 | . | . | . | . | .

High-throughput results deposited in PubChem by several laboratories.
